Data as given in PubChem BioAssay (NCI).
About 79,000 compounds went through this panel and 15% of them were active in at least one assay; those are over-represented in the sample as a whole. Values without a mark were called inactive. The source made the active and inactive calls. No stated cut-off is given here; in the data, active means growth inhibition above about 70%; inactive means the rest.

Columns and labels:
[1] = NCI Yeast Anticancer Drug Screen. Data for the rad50 strain (AID 155);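 further: 0% = growth of vehicle-only cultures of the same strain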; conditions: S. cerevisiae rad50 strain growth inhibition; at 50.0 µM; hits give high values
Procedure, shortened: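 Growth of the mutant yeast was measured after compound exposure and referenced to vehicle-treated cultures.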

[2] = NCI Yeast Anticancer Drug Screen. Data for the mec2-1 strain (AID 157); conditions: S. cerevisiae mec2-1 strain, at 50.0 µM, hits give high values
Procedure, shortened: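 Test agents were screened against the mec2-1 yeast strain, with defined DNA repair or cell cycle alteration. Growth was scored as inhibition against vehicle-only controls.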

[3] = NCI Yeast Anticancer Drug Screen. Data for the sgs1 mgt1 strain (AID 161);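 further: 0% = growth of cultures given vehicle only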; conditions: S. cerevisiae sgs1 mgt1 strain, at 50.0 µM, hits give high values
Procedure, shortened: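 Genetically altered yeast, compound exposure, growth inhibition relative to vehicle.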

[4] = NCI Yeast Anticancer Drug Screen. Data for the cln2 rad14 strain (AID 165);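 further: 0% = growth equal to vehicle treated cultures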; conditions: S. cerevisiae cln2 rad14 strain, at 50.0 µM, hits give high values
Procedure, shortened: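 Growth of compound-exposed yeast (cln2 rad14 genotype) measured and expressed as inhibition relative to vehicle.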

[5] = NCI Yeast Anticancer Drug Screen. Data for the bub3 strain (AID 167); conditions: S. cerevisiae bub3 mutant strain, at 50.0 µM, hits give high values
Procedure, shortened: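 Whole-cell yeast assay. The mutant strain was incubated with compounds, and growth inhibition was determined by comparison with vehicle-treated cells.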

[6] = NCI Yeast Anticancer Drug Screen. Data for the mlh1 rad18 strain (AID 175); conditions: S. cerevisiae mlh1 rad18 strain growth inhibition; at 50.0 µM; hits give high values
Procedure, shortened: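 In this whole-cell yeast screen, a strain with altered DNA damage repair is challenged with compound, and its growth is measured against matched vehicle-treated controls.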

| Structure (SMILES) | growth inhibition [1] | growth inhibition [2] | growth inhibition [3] | growth inhibition [4] | growth inhibition [5] | growth inhibition [6] |
| --- | --- | --- | --- | --- | --- | --- |
| O=C(Nc1cc(-c2ccccc2)[nH]n1)c1ccccc1Cl | 22.1% | 16.6% | 60.5% | 31.2% | 42.1% | 28.3% |
| O=C1NC(=S)N/C1=C\c1ccco1 | 21.9% | 10.2% | 0.5% | 15.2% | 26.5% | 32% |
| C/C(CCc1cnc2ccccc2c1)=N/NC(N)=O | 69.2% | 27.5% | 85.7% (active) | 37.8% | 67.3% | 95.6% (active) |
| COc1cc(N=C2C=CC(=O)C=C2)c2ncccc2c1 | 2.95% | 1.05% | 4.1% | -33.1% | -0.7% | 3.75% |
| Cc1c2oc3c(C)ccc(C(=O)NCCN4CCCC4)c3nc-2c(C(=O)NCCN2CCCC2)c(N)c1=O | 64.5% | 17.4% | 5.9% | 4.2% | 3.6% | 9.65% |
| CC(=O)OCC1OC(n2nc(/C=C/c3ccccc3)c(=O)n(-c3ccccc3)c2=S)C(OC(C)=O)C(OC(C)=O)C1OC(C)=O (stereo not drawn) | 0.1% | 20.6% | 8.85% | -10.3% | -0.45% | 31.9% |
| COc1ccc(/C(C)=N/OC(=O)c2sc3ccccc3c2Cl)cc1CN1CCOCC1 | -17.9% | -23.9% | -25.4% | -2.05% | -28.9% | -21.6% |
| CCOc1c(Cl)cc(Cl)cc1C(c1ccc(Cl)cc1S(=O)(=O)O)c1cc(Cl)cc(Cl)c1OCC | 99.2% (active) | 99.3% (active) | 99.6% (active) | 98% (active) | 99% (active) | 99.2% (active) |
| C[C@@H](O)[C@H](NSc1ccccc1[N+](=O)[O-])C(=O)NCCc1nc(-c2nc(C(=O)NCCCBr)cs2)cs1 | -0.8% | 2.35% | -2.1% | -21.5% | 1.55% | 13% |
| O=C(O)c1ccn(-c2cccc(-n3ccc(C(=O)O)n3)n2)n1 | -1.05% | -17.1% | 2.25% | -47.7% | -15.4% | -7.1% |
| CC(C)C1NC(=O)CC(c2ccccc2)N(N=O)C1c1ccccc1 (stereo not drawn) | -29.3% | -9% | -4.85% | -14.9% | -5.9% | -16.8% |
| OC(c1cccnc1)C(CCc1ccccn1)c1ccccn1 (stereo not drawn) | 2.65% | 13.1% | -4.6% | -46% | 4.3% | 4% |
| CCCNC1=C(OC)C(=O)C(NCCC)=C(OC)C1=O | -0.3% | 6.8% | 9.15% | -47.5% | 2% | -9.15% |
| CSC(/C=C/c1ccccc1)=Nc1ccccc1 | 3.2% | 11.9% | -0.9% | -21.6% | 23.6% | 15% |
| Cn1c(=O)c2c(nc(C3CC3)n2C)n(C)c1=O | -1.15% | -0.6% | 5.65% | -16.6% | -0.55% | 12.1% |
| CC(C)(C)C(=O)[CH-]C(=O)C(F)(F)F.CC(C)(C)C(=O)[CH-]C(=O)C(F)(F)F.CC(C)(C)C(=O)[CH-]C(=O)C(F)(F)F.[Ru+3] | 25.8% | -4.65% | 1.7% | -1.35% | 8.5% | 24.4% |
| O=C(Nc1ccc(I)cc1)c1ccc([N+](=O)[O-])cc1 | 2.3% | -11.1% | -5.05% | -8.2% | 0.35% | -4.5% |
| OCC#C[C@@H]1CC[C@H]1C#CCO | 7.3% | -3.3% | 6.3% | 2.3% | 2.6% | -6% |
| CCCNC(=O)Nc1ccc2c(c1)Cc1cc([N+](=O)[O-])ccc1-2 | -12.2% | 2.5% | -4.3% | -42% | 6.75% | -14.3% |

| Structure (SMILES) | growth inhibition [1] | growth inhibition [2] | growth inhibition [3] | growth inhibition [4] | growth inhibition [5] | growth inhibition [6] |
| --- | --- | --- | --- | --- | --- | --- |
| CN1CCCCC1C(O)CO (stereo not drawn) | 11.4% | -5.7% | -8.05% | -47.4% | -3.2% | -27.1% |
| CC1(C)C(=NN=C(N)N)C(C)(C)C1=NN=C(N)N | -3.35% | -6.95% | -15.8% | 29.3% | -18.5% | 14.7% |
| Cc1cnc(Cl)[nH]1 (tested in a mixture with another compound) | 2.7% | 1.55% | 2.15% | -47.5% | 14.8% | -5.5% |
| CCOC(=O)N1C2CC=CCC1C1(c3ccccc3)OC2(c2ccccc2)c2ccccc21 | -16.7% | -3.95% | -4.6% | 5.05% | -1.05% | -24.1% |
| COc1cc2c(cc1O)C(C)C(c1ccccc1)O2 (stereo not drawn) | 3.95% | 4.8% | 9.45% | -21.1% | 7.15% | 13.2% |
| OCCN(c1ccccc1)c1nc(N(CCO)c2ccccc2)nc(N(CCO)c2ccccc2)n1 | 2.7% | 8.8% | 32.5% | 7.75% | 29.9% | 1.7% |
| Oc1c(O)c(O)c(O)c(O)c1O | -5.3% | 4.15% | 7.45% | -13.9% | -0.45% | -3% |
| O=c1c(-c2c(-c3ccccc3)oc3ccc(Cl)cc3c2=O)c(-c2ccccc2)oc2ccc(Cl)cc12 | 18.9% | 3.9% | 5.3% | 7.25% | 17.3% | 3.75% |
| O/N=C1/CC2(N3CCOCC3)C3CC/C(=N\O)C2CC1(Cc1ccccc1)C3 (stereo not drawn) | 2.75% | 0.25% | 17.1% | 27.7% | -11.2% | -10% |
| CC(=O)C1=C(C)NC2C=CC=CN12 (stereo not drawn) | 3.95% | -6.9% | 15.5% | 17.9% | 7.3% | 12.9% |
| CN(C)C1=NS(=O)(=O)N=C(N(C)c2ccccc2)O1 | 14.5% | 6.65% | 6.45% | 16.8% | 8.15% | 10.5% |
| O=C(Nc1ccccc1C(=O)N/N=C/c1ccc(Cl)cc1)c1ccccc1Cl | 49.2% | 27.9% | 22.6% | 29.6% | 42.1% | 25.8% |
| COc1ccc2c(c1)c1ccc3c(c1n2C)C(=O)C=CC3=O | 8.4% | -1.6% | 43% | 11% | 4.8% | 15.7% |
| C1CCCN(/N=N/N2CCCCCC2)CC1 | -1.5% | 0.4% | -1.7% | -19.1% | 10.8% | 6.65% |
| CCCCCCCCCCCCCCCCS(=O)(=O)N/N=C(/C)N(C)c1ccc(OC)cc1 | -15.4% | -32.4% | -6.1% | -10.4% | -15.4% | -7.15% |
| O=C(O)C(=O)NCc1cnccn1 | 10.9% | -8.25% | -3.65% | -29.6% | 11.9% | -19.1% |
| C[N+](C)(C)C1CCC1 | -2.4% | -4.75% | -1.75% | 8.35% | -15.1% | 5.7% |
| O=C1NC(=O)C(c2ccc(Cl)cc2)N1 (stereo not drawn) | 0% | -10.8% | -6.3% | -5.3% | -3.75% | -15.2% |
| CCOC(=O)/C(=C\c1cc(OC)ccc1OC)P(=O)(OCC)OCC | 39.2% | 25.9% | 18.4% | 21.9% | 7.6% | 16.8% |
